According to PubChem BioAssay (NCATS):
Inconclusive results are not listed. A call without a number means that no potency is given here. A number with no mark means an inactive call. Calls of active or inactive are those of the source. Calls come from the whole dose curve; as a rule, active = well fitted curve in the direction sought with a large enough effect; inconclusive = small, poorly fitted or top-dose-only effect, or another doubt; inactive = no such curve, though single readings can be large; an effect the other way counts as inactive or inconclusive.

Experiments:
[1] = target: Rap guanine nucleotide exchange factor 3 (Homo sapiens) (UniProt O95398); test: Confirmatory qHTS for agonist of cAMP-regulated guanine nucleotide exchange factor 3 (EPAC1) (AID 1645881);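 note: EPAC1 catalysed release of BODIPY-GDP from Rap1B seen as fluorescence loss; nearly all actives have a fitted effect of over 75% in size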
Chain of Rap guanine nucleotide exchange factor 3 (Homo sapiens) (O95398 whole entry, looked up): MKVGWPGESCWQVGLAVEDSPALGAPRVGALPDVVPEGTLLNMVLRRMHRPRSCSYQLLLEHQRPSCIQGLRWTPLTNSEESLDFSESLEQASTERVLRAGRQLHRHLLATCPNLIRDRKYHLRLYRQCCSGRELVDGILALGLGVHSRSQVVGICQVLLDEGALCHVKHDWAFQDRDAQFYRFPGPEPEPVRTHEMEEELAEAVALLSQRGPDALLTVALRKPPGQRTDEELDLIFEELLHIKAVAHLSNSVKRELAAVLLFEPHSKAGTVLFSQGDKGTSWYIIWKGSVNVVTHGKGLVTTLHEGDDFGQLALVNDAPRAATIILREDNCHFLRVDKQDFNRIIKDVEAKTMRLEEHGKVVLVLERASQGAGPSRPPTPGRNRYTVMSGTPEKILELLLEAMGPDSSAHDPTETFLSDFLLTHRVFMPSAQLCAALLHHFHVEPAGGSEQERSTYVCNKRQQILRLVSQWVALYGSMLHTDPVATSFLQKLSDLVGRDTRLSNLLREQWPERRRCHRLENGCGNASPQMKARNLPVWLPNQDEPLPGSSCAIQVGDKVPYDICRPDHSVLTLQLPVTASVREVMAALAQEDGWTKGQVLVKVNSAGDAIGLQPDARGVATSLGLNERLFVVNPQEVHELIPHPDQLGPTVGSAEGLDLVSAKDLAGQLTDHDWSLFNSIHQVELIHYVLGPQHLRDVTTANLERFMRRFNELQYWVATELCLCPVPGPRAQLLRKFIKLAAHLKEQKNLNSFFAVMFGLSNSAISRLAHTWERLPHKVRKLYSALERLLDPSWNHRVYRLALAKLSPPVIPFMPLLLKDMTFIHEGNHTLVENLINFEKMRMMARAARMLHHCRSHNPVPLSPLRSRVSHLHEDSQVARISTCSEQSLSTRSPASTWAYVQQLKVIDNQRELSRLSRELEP

[2] = target: Rap guanine nucleotide exchange factor 4 (Homo sapiens) (UniProt Q8WZA2); test: Confirmatory qHTS for agonist of cAMP-regulated guanine nucleotide exchange factor 4 (EPAC2) (AID 1645884);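 note: nucleotide exchange releases bodipy-GDP from Rap1 and this lowers its fluorescence; nearly all actives have a fitted effect of over 65% in size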
Chain of Rap guanine nucleotide exchange factor 4 (Homo sapiens) (Q8WZA2 whole entry, looked up): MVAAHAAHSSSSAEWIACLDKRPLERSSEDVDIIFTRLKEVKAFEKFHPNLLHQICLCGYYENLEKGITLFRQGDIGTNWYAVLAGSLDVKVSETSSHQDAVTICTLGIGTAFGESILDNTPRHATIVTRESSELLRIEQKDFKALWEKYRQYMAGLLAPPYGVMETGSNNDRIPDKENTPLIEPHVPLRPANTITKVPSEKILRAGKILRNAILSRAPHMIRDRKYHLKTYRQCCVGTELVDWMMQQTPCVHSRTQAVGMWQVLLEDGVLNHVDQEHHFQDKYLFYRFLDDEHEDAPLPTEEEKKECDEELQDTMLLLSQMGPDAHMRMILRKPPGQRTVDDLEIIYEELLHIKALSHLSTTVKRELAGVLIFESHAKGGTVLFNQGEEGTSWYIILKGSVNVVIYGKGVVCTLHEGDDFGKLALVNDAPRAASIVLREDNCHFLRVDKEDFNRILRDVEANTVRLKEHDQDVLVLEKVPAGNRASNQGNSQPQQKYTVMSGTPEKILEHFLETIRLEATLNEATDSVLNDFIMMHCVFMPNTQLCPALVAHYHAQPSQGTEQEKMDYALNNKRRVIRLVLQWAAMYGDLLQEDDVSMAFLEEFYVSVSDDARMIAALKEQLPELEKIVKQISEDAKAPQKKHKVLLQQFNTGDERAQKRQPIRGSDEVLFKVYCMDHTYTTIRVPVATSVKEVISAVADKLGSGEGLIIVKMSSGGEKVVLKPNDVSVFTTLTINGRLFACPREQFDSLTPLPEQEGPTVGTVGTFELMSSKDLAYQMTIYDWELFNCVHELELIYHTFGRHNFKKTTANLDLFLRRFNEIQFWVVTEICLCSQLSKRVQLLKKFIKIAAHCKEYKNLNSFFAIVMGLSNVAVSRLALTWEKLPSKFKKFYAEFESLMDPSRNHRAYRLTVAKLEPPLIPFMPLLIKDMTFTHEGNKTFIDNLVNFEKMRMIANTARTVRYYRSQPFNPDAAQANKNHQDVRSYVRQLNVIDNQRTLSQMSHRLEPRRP

[3] = target: Rap guanine nucleotide exchange factor 4 (Homo sapiens) (UniProt Q8WZA2); test: Confirmatory qHTS for antagonist of cAMP-regulated guanine nucleotide exchange factor 4 (EPAC2) (AID 1645885); note: nearly all actives have a fitted effect of over 25% in size; note: potency is the fitted concentration of half-maximal effect
[4] = target: Rap guanine nucleotide exchange factor 3 (Homo sapiens) (UniProt O95398); test: Counterscreen qHTS for antagonist of cAMP-regulated guanine nucleotide exchange factor 3 (EPAC1) (AID 1645888);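 note: fluorescence loss as bound BODIPY-GDP is released from Rap1B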
Outline: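 Measured: fluorescence of BODIPY-GDP bound to Rap1B, which falls as exchange proceeds. Conditions include 50 uM competing GDP, 5 and 30 min reads, and a later cAMP challenge for antagonist detection.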

**Q.** For `Cc1ccc(NCc2nc3ccccc3n2CCOc2ccccc2)cc1`, which Potency [1] is on record?
**A.** inactive

**Q.** What about the Potency [2] of the same molecule?
**A.** inactive

**Q.** What about the Potency [3] of the same molecule?
**A.** inactive

**Q.** `COc1ccccc1NC(=O)c1ccccc1NS(=O)(=O)c1cccs1` was tested. Which Potency [1] did it give?
**A.** inactive

**Q.** What about the Potency [2] of the same molecule?
**A.** inactive

**Q.** What about the Potency [3] of the same molecule?
**A.** inactive

**Q.** `CC(NS(=O)(=O)OCC(Cl)(Cl)Cl)c1ccc(C(C)(C)C)cc1` (stereo unspecified) was tested. Which Potency [1] did it give?
**A.** inactive

**Q.** What about the activation [2] of the same molecule?
**A.** 4.78% [at 17.1 µM, percent relative to cAMP agonist control]

**Q.** What about the Potency [3] of the same molecule?
**A.** inactive

**Q.** Which Potency [1] does the source give for `Cc1cc(C)cc(OCC(=O)OCC(=O)NC2CCCCCCC2)c1` here?
**A.** inactive

**Q.** What about the Potency [2] of the same molecule?
**A.** inactive

**Q.** And the Potency [3]?
**A.** inactive

**Q.** How did the Potency [1] turn out when `Oc1ccc(N=Cc2ccc(OCc3ccccc3)cc2)cc1` was run?
**A.** inactive

**Q.** And the activation [2]?
**A.** 11.9% [at 17.1 µM, percent relative to cAMP agonist control]

**Q.** And the Potency [3]?
**A.** inactive

**Q.** How did the Potency [1] turn out when `O=S1(=O)CCOC[C@H](CC2CCCCC2)N1Cc1cccc(C(F)(F)F)c1` was run?
**A.** inactive

**Q.** And the activation [2]?
**A.** 4.69% [at 17.1 µM, percent relative to cAMP agonist control]

**Q.** What about the Potency [3] of the same molecule?
**A.** inactive

**Q.** Which Potency [1] does the source give for `Cc1nc2c(OCc3ccc(OC(F)F)cc3)cccn2c1N(C)C(=O)CCC1CCCC1` here?
**A.** inactive

**Q.** And the Potency [2]?
**A.** inactive

**Q.** What about the Potency [3] of the same molecule?
**A.** 26.9 µM (active)

**Q.** What does the source list for `Cc1ccc(N=C2NC(=O)/C(=C/C=C/c3ccco3)S2)cc1`?
**A.** Potency [1]: inactive; Potency [2]: inactive; Potency [3]: inactive

**Q.** With `Cc1ccccc1/C=C1\SC(=S)N(/N=C/c2cc([N+](=O)[O-])ccc2O)C1=O` as the molecule, how does the Potency [1] read?
**A.** inactive

**Q.** What about the Potency [2] of the same molecule?
**A.** inactive

**Q.** And the Potency [3]?
**A.** inactive

**Q.** How did the Potency [1] turn out when `Cc1ccc(C(=O)Nc2cccc(-c3ccc(N4CCOCC4)nn3)c2)cc1C` was run?
**A.** inactive

**Q.** What about the Potency [2] of the same molecule?
**A.** inactive

**Q.** What about the Potency [3] of the same molecule?
**A.** inactive

**Q.** Which Potency [1] does the source give for `Cn1c(SCC(=O)c2ccc3c(c2)Cc2ccccc2-3)nnc1-c1ccccc1` here?
**A.** inactive

**Q.** What about the activation [2] of the same molecule?
**A.** 0% [at 17.1 µM, percent relative to cAMP agonist control]

**Q.** And the Potency [3]?
**A.** inactive

**Q.** How did the Potency [1] turn out when `O=C(c1[nH]c(C(F)(F)F)nc1-c1ccccc1)N1CCC(C(O)(c2ccccc2)c2ccccc2)CC1` was run?
**A.** inactive

**Q.** What about the Potency [2] of the same molecule?
**A.** inactive

**Q.** And the Potency [3]?
**A.** inactive

**Q.** With `Cc1ccccc1CN1C(=O)C(C)Sc2ccc(-c3ccco3)cc21` (stereo unspecified) as the molecule, how does the Potency [1] read?
**A.** inactive

**Q.** What about the Potency [2] of the same molecule?
**A.** inactive

**Q.** What about the Potency [3] of the same molecule?
**A.** inactive

**Q.** Which Potency [1] does the source give for `C=Cc1ccc(Cn2nc(-c3ccccc3)ccc2=O)cc1` here?
**A.** inactive

**Q.** What about the activation [2] of the same molecule?
**A.** -8.97% [at 17.1 µM, percent relative to cAMP agonist control]

**Q.** What about the Potency [3] of the same molecule?
**A.** inactive

**Q.** What about the activity change, negative = inhibition [4] of the same molecule?
**A.** -16.6% [at 30.8 µM]

**Q.** `O=S(=O)(NCC(c1cccnc1)N1CCN(c2ccccc2F)CC1)c1cccs1` (stereo unspecified) was tested. Which Potency [1] did it give?
**A.** inactive

**Q.** What about the activation [2] of the same molecule?
**A.** 0% [at 17.1 µM, percent relative to cAMP agonist control]

**Q.** What about the Potency [3] of the same molecule?
**A.** inactive

**Q.** And the activity change, negative = inhibition [4]?
**A.** -13.6% [at 30.8 µM]

**Q.** How did the Potency [1] turn out when `Cc1cccc(CN2Cc3cccc4c3[C@H](C=CC4)CC2=O)c1` was run?
**A.** inactive

**Q.** And the Potency [2]?
**A.** inactive

**Q.** What about the Potency [3] of the same molecule?
**A.** 44.1 µM (active)

**Q.** `Cc1c(C)c2ccc(OCC(=O)Nc3ccc(S(N)(=O)=O)cc3)c(C)c2oc1=O` was tested. Which Potency [1] did it give?
**A.** inactive

**Q.** What about the Potency [2] of the same molecule?
**A.** inactive

**Q.** What about the Potency [3] of the same molecule?
**A.** inactive

**Q.** What about the Potency [4] of the same molecule?
**A.** inactive

**Q.** With `COC(=O)[C@]12CCCCC=C1N(Cc1ccco1)C(=O)[C@H](CC(=O)NCc1cccs1)C2` as the molecule, how does the Potency [1] read?
**A.** inactive

**Q.** And the Potency [2]?
**A.** inactive

**Q.** What about the Potency [3] of the same molecule?
**A.** inactive

**Q.** Which results are given for `CN(C)S(=O)(=O)c1ccc(N2CCCC2)c(C(=O)NCC2COc3ccccc3O2)c1` (stereo unspecified)?
**A.** Potency [1]: inactive; Potency [2]: inactive; Potency [3]: 30.1 µM (active); Potency [4]: inactive

**Q.** For `CCc1ccc2occ(CC(=O)Nc3ccc(C)c(C)c3)c2c1`, which Potency [1] is on record?
**A.** inactive

**Q.** And the Potency [2]?
**A.** inactive

**Q.** And the Potency [3]?
**A.** inactive

**Q.** What about the Potency [4] of the same molecule?
**A.** inactive

**Q.** What does the source list for `CCCCN(Cc1ccccc1)C(=O)c1oc(=O)c2ccccc2c1-c1ccc(C)cc1`?
**A.** Potency [1]: inactive; Potency [2]: inactive; Potency [3]: inactive; Potency [4]: inactive

**Q.** Which results are given for `Cc1ccc(C)c(N2CCN(C(=O)c3ccc4c(=O)n5c(nc4c3)CCCCC5)CC2)c1`?
**A.** Potency [1]: inactive; activation [2]: 5.24% [at 17.1 µM, percent relative to cAMP agonist control]; Potency [3]: inactive; activity change, negative = inhibition [4]: -18% [at 30.8 µM]

**Q.** What does the source list for `Cc1ccc(C2c3c(-c4cc(C)ccc4O)n[nH]c3C(=O)N2Cc2ccco2)cc1` (stereo unspecified)?
**A.** Potency [1]: inactive; Potency [2]: inactive; outcome [3]: inactive [at 12.7 µM]

**Q.** `COc1cc(CNc2ccc(O)cc2)cc(Br)c1OCc1ccccc1F` was tested. Which Potency [1] did it give?
**A.** inactive

**Q.** And the activation [2]?
**A.** 0.373% [at 17.1 µM, percent relative to cAMP agonist control]

**Q.** And the Potency [3]?
**A.** inactive

**Q.** Which results are given for `CCc1nc2ccc(C(=O)Nc3ccc(OC)c(OC)c3)cn2c1N(C)CCC(C)C`?
**A.** Potency [1]: inactive; activation [2]: 6.16% [at 17.1 µM, percent relative to cAMP agonist control]; Potency [3]: inactive

**Q.** Which Potency [1] does the source give for `C#CCN(Cc1nc(N2CCOCC2)c2ccc(Cl)cc2n1)Cc1ccco1` here?
**A.** inactive

**Q.** What about the Potency [2] of the same molecule?
**A.** inactive

**Q.** What about the Potency [3] of the same molecule?
**A.** 17.5 µM (active)

**Q.** `COc1cccc(C(=O)Nc2ccc(NC(=O)c3ccco3)c(Cl)c2)c1` was tested. Which Potency [1] did it give?
**A.** inactive

**Q.** And the activation [2]?
**A.** 0% [at 17.1 µM, percent relative to cAMP agonist control]

**Q.** What about the Potency [3] of the same molecule?
**A.** inactive

**Q.** What about the activity change, negative = inhibition [4] of the same molecule?
**A.** -46.5% [at 30.8 µM]

**Q.** With `CN(c1ccccc1)c1ccc(/C=C(/CCC(=O)O)c2nc3ccccc3s2)cc1[N+](=O)[O-]` as the molecule, how does the Potency [1] read?
**A.** inactive

**Q.** And the Potency [2]?
**A.** inactive

**Q.** What about the Potency [3] of the same molecule?
**A.** inactive

**Q.** What about the Potency [4] of the same molecule?
**A.** inactive

**Q.** Which results are given for `Cc1cccc(N(C)S(=O)(=O)c2c[nH]c3ccc([N+](=O)[O-])cc23)c1`?
**A.** Potency [1]: inactive; Potency [2]: inactive; Potency [3]: inactive
